Vaccinia pol inh: inhibitors of vaccinia virus processive DNA synthesis (E9 polymerase). hit rate 0.94% among 46,000. normalized absorbance, % (no concentration beside the values). in vitro processive DNA synthesis, absorbance read-out; stronger effect = lower value; in the data active means normalized absorbance mostly below about 85%, no sharp cut-off; inactive means mostly above about 86%
Each line names hits and unclear results; the compound was inactive in the other large screens. The full list was thinned out, with hits kept by preference.

CC(C)(C)C(=O)Nc1ccc(NC(=O)c2ccco2)cc1	none
NC(=O)COC(=O)c1cncc(Br)c1	none
C=CCN(CC=C)c1nn[nH]n1	Vaccinia pol inh 60
COc1nncc(-c2cnnc(SC)n2)n1	none
CCOC(=O)N1CCN(C(=O)c2cc(Nc3ccc(OC)cc3OC)nc3ccccc23)CC1	none
CCCC12CCC(c3ccc(C#N)cc3)(CC1)CC2	none
Cc1c(-c2ccccc2)oc2c(C(=O)O)cccc2c1=O	none
CC(=O)Oc1ccc2oc(-c3ccccc3)c(C(=O)O)c2c1	none
CN1CCOc2cc(S(=O)(=O)N3CCCC3c3ccc(F)cc3)ccc21 (stereo not given)	none
CCOC(=O)CSc1nc2sccn2c1C=Nc1cc(Cl)cc(Cl)c1	none
CCN1CN=C(Nc2nc(C)c3cc(C)ccc3n2)NC1	Vaccinia pol inh 49
Cc1ccc(-c2nnc(Nc3ccccc3)c3ccccc23)cc1S(=O)(=O)NCc1ccccn1	none
O=C(Cc1ccc(Cl)cc1)c1ccc(Cl)cc1	Vaccinia pol inh 79
Clc1ccc(-c2cn3c4ccccc4nc3n2CCCNC2CCCCC2)cc1	none
CC(=O)Nc1ccc(Cl)c(Cl)c1	none
c1ccc(CN2CN=C(Nc3nc4ccccc4s3)NC2)cc1	none
Cc1ccc(SC(=O)c2ccc(OC(F)(F)F)cc2)cc1	none
O=C(/C=C/c1ccc(OCc2ccccc2)cc1)N1CCOCC1	none
CC1=NN(c2cccc(C(=O)O)c2)C(=O)/C1=C/c1ccc(-c2cccc(Cl)c2C)o1	Vaccinia pol inh 51.4
COc1ccc(-c2cc(=Nc3ccc(OC)c(OC)c3)c3ccccc3o2)cc1	none
COc1ccc2c(C)cc(SCc3c(C)noc3C)nc2c1	none
CCN(CC)S(=O)(=O)c1ccc(-c2nc3ccccc3s2)cc1	none
Cc1csc(-c2cc3c(ccc4ccccc43)oc2=O)n1	none
CCc1ccc(C2CC(=O)NC3=C2C(=O)CCC3)cc1 (stereo not given)	none
Cn1nnnc1SCC1=C(C(=O)O)N2C(=O)C(NC(=O)C(O)c3ccccc3)C2SC1 (stereo not given)	Vaccinia pol inh 64.0
CCOC(=O)Nc1noc2ccccc12	none
O=C(N1CCOCC1)C12CC3CC(CC(C3)C1)C2	none
Cc1nc2ccc(NC(=O)C3=COCCO3)cc2s1	none
Cc1cc2n(n1)C(/C=C\c1ccccc1)Nc1c(C)cccc1-2 (stereo not given)	none
CC1CN(/C(N)=N/S(=O)(=O)c2ccc(Cl)c(Cl)c2)CC(C)O1 (stereo not given)	none
O=S(=O)(NC1CCN(Cc2c(F)cccc2Cl)CC1)c1ccc(C(F)(F)F)cc1	none
CCOc1ccc2nc(Nc3nc(O)cc(=O)[nH]3)nc(C)c2c1	none
COc1ccc(/C=C2/SC(=O)N(CC(=O)NCCO)C2=O)cc1OC	none
CCCCN(CC)C(=O)c1sc2ncnc(N3CCN(c4ccc(OC)cc4)CC3)c2c1C	none
CC1(C)CC(=O)C=C(NC(=O)Nc2ccccc2)C1	none
CCOC(=O)COc1cc2oc(=O)cc(C)c2cc1Cl	none
N#CSCC(=O)C12CC3CC(CC(C3)C1)C2	none
CN(C)CCNc1cc(-c2cccnc2)nc2ccccc12	Vaccinia pol inh 48
Cc1cccc(OCC(O)CN2CCN(Cc3ccccc3)CC2)c1C (stereo not given)	none
COc1ccccc1OCCNC(=O)c1ccc2c3c(cccc13)CC2	none
Cc1cc(C)cc(NC(=O)N2CCOc3ccc(C)cc32)c1	none
Cc1ccc(C)n1-c1sccc1C(=O)CC#N	none
CCc1ccccc1NS(=O)(=O)c1ccc(-n2cccn2)cc1	none
Cn1nnnc1SCC1=C(C(=O)O)N2C(=O)C(NC(=O)C(OC=O)c3ccccc3)C2SC1 (stereo not given)	none
O=C(O)c1ccccc1SC/C=C/c1ccccc1	Vaccinia pol inh 83
CCCCn1c(N)c(C#N)c2nc3ccccc3nc21	none
Cc1ccc(C)n1-c1sccc1C(=O)O	Vaccinia pol inh 22
CC(C)c1ccc(NCCNC2CCCCCC2)cc1	none
CC(C)C1Cc2c(sc3nc(SCc4ccc(Cl)c(Cl)c4)nc(N)c23)CO1 (stereo not given)	none
COc1ccc(/C=C2\COc3ccccc3C2=O)cc1	none
COc1ccc(N=C/C(Br)=C/c2ccccc2)cc1OC	none
COc1ccc(Nc2nc(N3CCN(C)CC3)nc3ccccc23)c(OC)c1	Vaccinia pol inh 52.7
CC(C)NC(=O)c1cc2c(s1)-c1ccccc1SC2	none
CCN(CC)CCOc1ccc(/C(C)=N\O)cc1	none
COc1ccc2[nH]c(O)c(N=O)c2c1	none
O=C(Nc1nn2c(-c3ccco3)nnc2s1)c1ccco1	none
O=C(CC(=O)c1ccccc1)Nc1cc(C(F)(F)F)ccc1Cl	none
CCCCc1c(C)nc(-c2ccc(Cl)cc2)[nH]c1=O	none
CC(CCc1ccccc1)NC(=O)CSc1ccccc1Cl (stereo not given)	none
O=C(OCCO)c1cccc2c1-c1ccccc1C2=O	Vaccinia pol inh 74
c1ccc(-c2nsc(NC3Cc4ccccc4C3)n2)cc1	none
CCOc1cc(-c2nc(-c3cc4cc(C)ccc4nc3OC)no2)cc(OCC)c1OCC	none
O=C(NCc1cccnc1)c1ccc(/C=C2\Sc3ccccc3N(Cc3ccccc3F)C2=O)cc1	none
CCN(CC)c1ccc(N2C(=O)/C(=C/c3ccccc3)SC2=S)cc1	none
CCOC(=O)c1cc(-c2ccnn2S(=O)(=O)c2cccc(C(F)(F)F)c2)on1	Vaccinia pol inh 69.3
CC(C)N=Cc1c(O)[nH]c2ccccc12	none
Cc1ccccc1Nc1nccc(N(C)C)c1C#N	Vaccinia pol inh 82
COc1ccc(NC2=NCCS2)cc1	none
CC(NC(=O)C(c1ccccc1)c1ccccc1)C(=O)Nc1ccc(Br)cc1 (stereo not given)	none
CN(C)/C=C/C=C1\N=C(c2ccccc2)OC1=O	none
Cc1nc2ccccc2c2oc(C(=O)NC3CCCC3)cc12	none
CCOc1ccc(N)cc1OCC	none
Cc1ccc2c(c1)c1nc3ccccc3nc1n2Cc1ccccc1	none
NC(=S)c1ccc(S(=O)(=O)N2CCOCC2)cc1	none
CN(C)c1ccc(C(=C2C=CC(=[N+](C)C)C=C2)c2ccc(N(C)C)cc2)cc1	Vaccinia pol inh 49
CCS(=O)(=O)N1CCN=C1SCc1ccc(Cl)cc1Cl	Vaccinia pol inh 21
Cc1ccc(C)c(CN(C2=NC3CS(=O)(=O)CC3S2)c2cccc(Cl)c2)c1 (stereo not given)	none
CN(C)/C=C/C=C1C(=O)CCCC1=O	Vaccinia pol inh 45
O=C1CC(c2ccccc2)SC(c2ccccc2)C1 (stereo not given)	none
Cc1ccc(C(=O)NCc2ccc3[nH]c4c(c3c2)CCCC4)cc1C	none
C=CCn1c2ccccc2c2nc3ccccc3nc21	none
Brc1ccccc1C=Nc1cccc2cnccc12	none
Cc1ccc(S(=O)(=O)NC(=O)N2CCCN(c3ccc(C(F)(F)F)cn3)CC2)cc1	none
Cc1c(C(=O)O)cc(-c2ccccc2)n1CCSCc1c(F)cccc1Cl	Vaccinia pol inh 82
CC12CCC(C(=O)O)(c3nc4ccc5ncccc5c4nc31)C2(C)C (stereo not given)	none
Cc1cc2c(cn1)C(=Nc1ccccc1C)c1ccccc1-2	none
CC(C)(C)NC(=O)CSc1nc(N)c(C#N)cc1C#N	none
CCOc1ccccc1NC(=O)CC#N	none
COc1ccc(NC(C)=O)cc1C	none
CCCC(C(=O)O)N1C(=O)/C(=C/c2ccc(C)cc2)SC1=S (stereo not given)	none
CC1CCCN(CCCNC(=O)c2coc3nc4ccccc4nc23)C1 (stereo not given)	Vaccinia pol inh 60
O=C(NCCCCCCNC(=O)ON=C1CCCCC1)ON=C1CCCCC1	none
Cc1ccc(C)n1-c1cccc(C(F)(F)F)c1	none

High-throughput results as filed in PubChem.
